# ± gives the standard deviation of the averaged measurements.
# Experiments:
# DLD1 [1] = assay: cell viability (CellTiter-Glo) relative to plate median (fraction of plate median); higher = more viable cells; conditions: 5 µM; treatment time 24 h; reporter: 7TFP
# Outline: (§1)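 Per-well firefly luciferase or CellTiterGlo luminescence, normalised to the plate median, is what is reported. It was measured in colorectal cancer cells with stable lentiviral TCF/Wnt firefly luciferase reporters after a 24 h treatment with library compounds at a final 5 µM. The mean of two independent replicates is given.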
# HCT116 = assay: as above; conditions: 5 µM; treatment time 24 h; reporter: TCF4/Wnt
# Outline: as §1
# SW480 [2] = assay: as above; conditions: 5 µM; treatment time 24 h; reporter: 7TFP
# Outline: as §1
# DLD1 [3] = assay: TCF/Wnt firefly luciferase reporter signal relative to plate median (fraction of plate median); higher = higher Wnt reporter signal; conditions: 5 µM; treatment time 24 h; reporter: 7TFP
# Outline: as §1
# SW480 [4] = assay: as above; conditions: 5 µM; treatment time 24 h; reporter: 7TFP
# Outline: as §1
Compound,cell viability (DLD1 [1]),cell viability (HCT116),cell viability (SW480 [2]),TCF/Wnt firefly luciferase reporter signal (DLD1 [3]),TCF/Wnt firefly luciferase reporter signal (SW480 [4])
CCOC(=O)[C@@](C)(N)Cc1ccc(O)c(O)c1,1 ± 0.025,0.93 ± 0.098,0.979 ± 0.044,1.1 ± 0.12,1.07 ± 0.064
CC(C)(C)NC[C@H](O)COc1nsnc1N1CCOCC1,0.966 ± 0.045,0.992 ± 0.17,0.9705 ± 0.0092,0.971 ± 0.084,1.04 ± 0.042
COC(=O)C[C@H]1C(C)(C)C(=O)[C@@H]2CC3C4=CC(=O)O[C@@H](c5ccoc5)[C@]4(C)CC[C@@H]3[C@@]1(C)C2=O (stereo not given in full),0.924 ± 0.0042,1.01 ± 0.06,0.957 ± 0.03,1.04 ± 0.014,0.866 ± 0.062
O=C(O)C1CC([C@@H]2CCCCN2)CN2CCCCC12 (stereo not given in full),1.03 ± 0.11,1.03 ± 0.17,0.981 ± 0.015,1.07 ± 0.064,1 ± 0.064
Cc1oc(C(C)O)c2c1C(=O)c1c(O)cccc1C2=O (stereo not given) [Bhimamycin A],1.14 ± 0.014,0.958 ± 0.06,1.23 ± 0.13,0.9925 ± 0.0092,1.07 ± 0.042
